Bioassay records (PubChem)
CYP2C9 inh – inhibitors of human CYP2C9 | hit rate 20% among 96,000 | CYP2C9 Supersomes, luciferin-H conversion, luminescence | inhibition, % at 5 µM | P11712 | AID 777;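 active = blocking of liver enzyme CYP2C9 beyond about 50% at 5 µM, limit read from the data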
CYP2C19 act – cytochrome P450 2C19 (human) activation | recombinant CYP2C19, luciferin-H EGE luminescence; hits give high values; 0 = fully inhibited enzyme, 1 = untreated enzyme | activation factor at 5 µM | 96,000 tested, under 10 active | P33261;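 active = activation factor of at least 2 at 5 µM in the primary screen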
Target sequence (P33261 whole entry, looked up): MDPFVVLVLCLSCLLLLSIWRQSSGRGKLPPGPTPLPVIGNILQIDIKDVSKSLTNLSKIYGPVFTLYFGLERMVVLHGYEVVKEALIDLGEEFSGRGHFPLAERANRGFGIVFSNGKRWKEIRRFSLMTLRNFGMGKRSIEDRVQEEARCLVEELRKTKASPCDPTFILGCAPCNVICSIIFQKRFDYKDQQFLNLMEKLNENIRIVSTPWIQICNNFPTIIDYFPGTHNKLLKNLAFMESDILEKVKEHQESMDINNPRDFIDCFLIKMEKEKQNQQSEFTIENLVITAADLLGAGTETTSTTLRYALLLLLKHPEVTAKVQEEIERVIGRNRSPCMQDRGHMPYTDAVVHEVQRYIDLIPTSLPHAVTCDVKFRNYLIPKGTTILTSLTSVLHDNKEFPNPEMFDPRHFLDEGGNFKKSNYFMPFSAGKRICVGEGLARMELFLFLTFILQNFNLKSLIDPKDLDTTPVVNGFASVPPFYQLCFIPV
CYP2C9 act – activators of human CYP2C9 | P11712 | hit rate 1.4% among 96,000 | AID 1024 | recombinant CYP2C9, luciferin-H conversion, luminescence; hits give high values; factor 1 = untreated enzyme, 0 = blocked | activation factor at 5 µM;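 active = activation factor of 2 or more for CYP2C9 at a 5 µM dose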
Mac1 fbg inh – inhibitors of human CD11b/CD18 binding to fibrinogen. inhibition, % at 10 µM. hit rate 0.54% among 93,000. P05107+P11215. K562 CD11b/CD18 adhesion to fibrinogen, ATPlite luminescence; Mn2+ added to activate the integrin;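 active = primary inhibition of 50% or more at 10 µM, then 40% or more on retest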
Mac1 fbg enh – increases human CD11b/CD18 adhesion to fibrinogen. K562 CD11b/CD18 adhesion to fibrinogen, ATPlite luminescence. hit rate 0.07% among 93,000. activation, % at 10 µM. P05107+P11215;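 active = 10 µM primary screen giving 50% or more activity, confirmed by 40% or more on retest at that dose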
CYP2C19 inhib – blocks human cytochrome P450 2C19. P33261. CYP2C19 Supersomes, luciferin-H EGE luminescence, 30 min. inhibition, % at 5 µM. hit rate 21% among 96,000. AID 778;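 active = CYP2C19 inhibition above a set limit at 5 µM in the primary screen, cut at about 50% in these data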
Of the large screens only hits and unclear results are named; the others gave an inactive call. Sampled rows, rich in hits. Any-hit rate of the full collection: about 28%.

COc1ccc(C(=O)CSc2nnc(CNC(=O)c3ccc(OC)c(OC)c3)n2C)cc1	none
COc1ccc2c(c1[N+](=O)[O-])CCC/C2=N/OC(=O)c1cccc2ccccc12	CYP2C9 act 2
N#Cc1ccc(NC(=O)CCc2ccc(S(=O)(=O)N3CCOCC3)cc2)cc1	CYP2C9 inh 70.5
CCOC(=O)N1CCC(N2C(=O)c3ccccc3C2Nc2cc(Cl)c(OC)cc2OC)CC1 (stereo unspecified)	CYP2C9 inh 60
CC(Oc1ccc(Cl)cc1)c1ccnn1S(=O)(=O)c1ccccc1 (stereo unspecified)	CYP2C19 inhib 82
CN(C)c1cccc(C(=O)OCC(=O)NCC2CCCO2)c1 (stereo unspecified)	CYP2C9 act 2.6, CYP2C19 inhib 67
CC(=O)OC(C(=O)NC1CCCCC1)c1cccc(C)c1 (stereo unspecified)	none
Cn1cnnc1SCNC(=O)C(F)(F)F	none
Cc1ccc(C(=O)Nc2nc3ccccc3s2)s1	CYP2C9 inh 61
CC1(C)NC(=O)N(CCCCOc2ccc(Br)cc2Cl)C1=O	CYP2C9 inh 66.4, CYP2C19 inhib 98.6
Cc1ccc2c(c1)c1cccc3c1n2CCN3CCC(N)=O	CYP2C9 inh 74
O=C(CN1CCN(C(=O)c2ccccc2F)CC1)Nc1ccc(Br)cc1	CYP2C9 act 2.7
Cc1ccc(-n2c(C)cc(C3=NNC(=NC4CC4)SC3)c2C)cc1C	none (no result: CYP2C9 inh, CYP2C19 act, CYP2C9 act, CYP2C19 inhib)
CCN=C1SC(CC(=O)Nc2ccc(C(F)(F)F)cc2)C(=O)N1CC (stereo unspecified)	CYP2C19 inhib 65
C=CCC(C#Cc1ccccc1)[N+](C)(C)CC=C (stereo unspecified)	none
O=C(NCC(F)(F)F)Nc1ccccn1	none
CCOC(=O)c1c(C)[nH]c(C(=O)CSc2nnc(-c3ccncc3)n2CC)c1C	CYP2C9 inh 84, CYP2C19 inhib 94
CCCCNC(=O)NS(=O)(=O)c1ccc(NS(=O)(=O)c2ccccc2)cc1	CYP2C9 inh 55.4
O=C(Nc1ccc2c(c1)OCO2)C(c1ccccc1)N1CCC2(CC1)OCCO2 (stereo unspecified)	CYP2C9 inh 79, CYP2C19 inhib 90
COc1ccc2c(c1)CCc1c(C(=O)N3CCOCC3)noc1-2	none
CCCCN1C(=O)C(O)=C(C(C)=O)C1c1ccccc1 (stereo unspecified)	none
CCCN(CCC)C(=O)CC(c1ccccc1)c1cc(C)ccc1O (stereo unspecified)	CYP2C9 inh 52.8
COc1ccc(C2C(C#N)=C(N)Oc3cc(O)ccc32)cc1OC (stereo unspecified)	none
Cc1ccc(N2C(=O)CC(Sc3ncn[nH]3)C2=O)cc1C (stereo unspecified)	none
COc1ccc(CCNC(=O)Cn2nnc(-c3ccccc3F)n2)cc1OC	CYP2C9 inh 65
O=C(NC1(C(F)(F)F)NC(=O)N(Cc2ccccc2)C1=O)c1cccnc1 (stereo unspecified)	none
CCN1CCN(c2ncc(C(=O)Nc3ccccc3C(=O)OC)c3ccccc23)CC1	CYP2C9 inh 56
Cc1cccc(NC(=O)C(c2cccc([N+](=O)[O-])c2)N2CCCCC2)c1 (stereo unspecified)	CYP2C19 inhib 52
O=C(COC(=O)C1CCC1)NCc1ccccc1Cl	CYP2C19 inhib 88
CC1CCN(C(=O)Cn2c(=O)n(CCc3ccccc3)c(=O)c3ccccc32)CC1	none
CCCn1c(=O)c2ccccc2n2c(SCc3nnc(-c4ccccc4Br)o3)nnc12	CYP2C9 inh 58.4, CYP2C19 inhib 70.2
CCCSc1nnc2nc3c(nn12)c1ccccc1n3C	none
O=C(Nc1ccc(Cl)cc1)c1ccc2c(c1)OCO2	none
COc1ccccc1N1CCN(C(=O)COc2ccc(Cl)cc2)CC1	CYP2C9 inh 52, CYP2C19 inhib 80
O=C(NC(=O)c1ccccc1)NC1(C(F)(F)F)OCCO1	CYP2C19 inhib 76
Cc1ccc(-c2nc(CSCC(=O)NCCCN3CCOCC3)c(C)o2)cc1	none
CCOC(=O)C1=C(c2ccccc2)N(C)C(=O)NC1c1ccc(O)c(OC)c1 (stereo unspecified)	CYP2C19 inhib 69.4
Cc1c(Cl)c([N+](=O)[O-])nn1CCCC(=O)Nc1ccc(Cl)cc1Cl	none (no result: CYP2C9 inh, CYP2C19 act, CYP2C9 act, CYP2C19 inhib)
O=C(Nc1ccc(F)cc1F)c1cccnc1	none
Nc1ccc(-c2n[nH]c(=O)c3ccccc23)cc1N	none
COc1ccc(OCCN2CCN(C3CC(=O)N(CCC(C)C)C3=O)CC2)cc1 (stereo unspecified)	none
Cc1ccc(C)c(NC(=O)CCc2ccc(S(=O)(=O)NC3CCCCC3)cc2)c1	CYP2C9 inh 76.2, CYP2C19 inhib 83.9
C/C(N)=C(/C#N)C(=O)COC(=O)CCC1CCCC1	none
O=C(Nn1cnnc1)c1cc2c(s1)CCCCC2	CYP2C19 inhib 72.3
Cc1nc(Nc2ccncc2)c2oc3ccccc3c2n1	none
Cc1cc(C(C)(C)C)nc2[nH]n(-c3ccccc3)c(=O)c12	none
O=C(NC1CCCC1)c1ccc(CS(=O)(=O)c2cccc(C(F)(F)F)c2)o1	none
CC(C)Sc1nc2c(c(=O)[nH]1)C(c1cccs1)C1=C(CC(C)(C)CC1=O)N2 (stereo unspecified)	CYP2C9 inh 68.4
CC(NC(=O)Nc1ccccc1)C(c1cccs1)N1CCN(C)CC1 (stereo unspecified)	none
CCN1CCN(C(=O)CSc2cc(=O)n(CC)c3ccccc23)CC1	none
CC(C)NS(=O)(=O)c1ccc(OCC(N)=O)c(Cl)c1	none
Cc1ccc(C(=O)OCC(=O)NCc2cccs2)cc1	none (no result: CYP2C9 inh, CYP2C19 act, CYP2C9 act, CYP2C19 inhib)
Cc1nc2ccccc2c2nc(NC(=O)Cc3ccccc3)nn12	none
Cc1ccc2cc(CN(CCCO)S(=O)(=O)c3cccc4nsnc34)c(=O)[nH]c2c1	CYP2C9 inh 100.3
Cc1noc(C)c1COc1cccc(C(=O)NCc2ccccc2Cl)c1	CYP2C9 inh 53.2, CYP2C19 inhib 58.1
Cc1ccc(NC(=O)CCn2nc(C)cc2C)c(C)c1	CYP2C19 inhib 52.6
CCOC(=O)c1[nH]nc2c1C(=O)N(Cc1ccccc1)C2=O	none
CC(C)OC(=O)CCc1nc2ccccc2[nH]c1=O	CYP2C19 inhib 76.0
O=S(=O)(c1ccccc1)N1CCN(c2nnnn2-c2ccccc2)CC1	CYP2C19 inhib 51
O=C(Cn1nc(C(F)(F)F)c2c1CCCC2)NC1CCCC1	none (no result: Mac1 fbg inh, Mac1 fbg enh)
